Among all 69,000 compounds or so, about 8,600 (12%) showed an effect of 50% or more. This is one part of a sample in which strong results are shown more often than they occur.

This note sets out measurements from ChEMBL document CHEMBL4513216, “Probing the Open Global Health Chemical Diversity Library for Multistage-Active Starting Points for Next-Generation Antimalarials” (ACS Infect Dis, 2020).

For the test, the system named is Plasmodium berghei. Description: Screen against P. berghei liver stage (PbLuc), transformed with Luciferase, at 10uM. It counts as functional, HepG2. As to conditions: tested at 10 uM.
Consider `Cc1ncnc2c1CCN(Cc1ccccn1)CC2`, for which the INHIBITION was -64.8%. For the compound `Cc1cnn(CC2CCCN2C(=O)CCCc2nc(C)no2)c1` (stereo not given), the INHIBITION is reported as -45.8%. In the case of `CC(C)CC(C)N(C)C(=O)c1nc(S(C)(=O)=O)n2ccccc12` (stereo not given) it was 1.8%; in that of `CC(CCc1ccccc1)NC(=O)CN1CCOCC1` (stereo not given), 20.8%. To `CCc1ccc(CN2CCC(CNC(=O)c3ccc(C)nc3)C2)nc1` (stereo not given) belongs -16.8%; to `CCn1ncc2[nH]c(-c3cc(OC)c(OC)cc3OC)nc21`, 26.5%. To `CC(C1CC1)N(C)Cc1nnc(-c2ccco2)o1` (stereo not given) belongs 21.5%. For `COCCN(Cc1ccccn1)Cc1sccc1C`, the INHIBITION is 15.2%. Turning to `CC(Cn1ccnc1)NCc1csc2c1CCCC2` (stereo not given), the INHIBITION came to 31.4%. In the case of `Cc1cnc(C(=O)N(CCN(C)C)Cc2ccc(Cl)cc2)cn1` it was 12.2%; in that of `Cc1cc2c(=O)n3c(nc2s1)CCN(C(=O)c1ccnn1C(C)C)CC3`, 11.1%. To `Cn1ncc2c(N3CCC(F)(F)CC3)nc(-c3ccncc3)nc21` belongs 31%. With `Cc1ccc(N2C[C@H](O)[C@@H](N3CCN(c4ccccn4)CC3)C2)nn1`, the INHIBITION turned out to be 6.29%. Regarding `CN(C)C(=O)c1c[nH]nc1C1CCN(S(=O)(=O)c2ccccc2)CC1`, the INHIBITION is given as -36.4%. To `CCOCCCn1c(NC(=O)c2cc(C)on2)nc2ccccc21` belongs 64.9%. In the case of `COc1ccc(C(C(=O)O)N(C)CCN2CCOCC2)c(C)c1` (stereo not given) it was 22.5%. To `COc1ccc(OCc2cc(C(=O)N3C[C@@H](C)O[C@@H](C)C3)n[nH]2)c(Cl)c1` belongs 44.2%.

Take `Cc1ccc(N(CCC#N)C(=O)CN2CCCC2c2ccsc2)cc1C` (stereo not given): the INHIBITION is -10.75%.

Regarding `Cc1nn(CCC(=O)NC2CCS(=O)(=O)C2)c(C)c1Br` (stereo not given), the INHIBITION is -8%. In the case of `CC(=O)NC[C@]1(O)CCN(C(=O)c2ccc(F)c(Cl)c2)C[C@H]1O` it was 18.9%; in that of `CN1C[C@@H](C(=O)NC(C)(C)C)[C@@]2(CCc3ccccc3C(=O)N2)C1`, 16.5%. In the case of `COc1ccc2ncn(Cc3ncc[nH]3)c(=O)c2c1` it was -64.3%. To `Cc1ccccc1SC1CCN(C(=O)CCCS(N)(=O)=O)CC1` belongs 53.7%; to `O=C(c1ccncn1)N1C[C@@H]2CN(Cc3cccnc3)CCO[C@@H]2C1`, 17.5%; to `CC(=O)Nc1nc(CN2CCCC2Cn2cccn2)cs1` (stereo not given), 13.7%.

For the compound `CC(C)C(=O)Nc1cc(C(C)(C)C)nn1-c1ccccn1`, the INHIBITION worked out at -6.94%.

Consider `Cc1ccc2nc(C(=O)N3C[C@@H](C(=O)O)[C@H](c4ccccc4)C3)cn2c1`, for which the INHIBITION came out at -46%. To `COC1CCN(c2ccc(NC(=O)Cn3cccc3)cc2)CC1` belongs 14.2%; to `Cc1ccc(CN2C[C@H](C(=O)N3CCCCO3)[C@@H]3CCO[C@@H]3C2)o1`, -12.1%; to `Cc1nc(C2CCNCC2)cc(N2CCOc3ccccc3C2)n1`, -55.1%.

Regarding `Cc1nn2cccnc2c1C(=O)NCc1ccccc1OCC1CC1`, the INHIBITION was 18.3%.

Consider `CC(c1nnc(-c2ccccc2)o1)N1CCC(Nc2ccccc2)CC1` (stereo not given), for which the INHIBITION was found to be 31.5%. In the case of `Cc1cc(C2NC(=O)CN2Cc2ccc(Br)cc2)cc(C)c1O` (stereo not given) it was 60.4%; in that of `COc1ccccc1CNC(=O)C[S+]([O-])Cc1cc(C)on1` (stereo not given), -9.19%; in that of `Cc1cc(C(=O)N[C@H](C)c2onc(C)c2C(=O)O)c(C)o1`, -12.2%. In the case of `COc1ccccc1N1CCC(CNCc2ccc(C#N)cc2)C1` (stereo not given) it was 40.9%. As to `N#Cc1ccc(NCCNc2ccc(C(F)(F)F)cn2)nc1`, the INHIBITION is 78.4%. Turning to `Cc1nnc(CCNC(=O)[C@H]2CNC[C@@H](C(=O)N3CCCC3)C2)s1`, the INHIBITION is recorded as -5.08%.

For the compound `COc1cccc2c1OCCCN(c1nc(N)nc3c1CCNC3)C2`, the INHIBITION was found to be 27.6%.

On to `N#Cc1ccc(N2CCC3(CCC(=O)N3Cc3ccncc3)CC2)nc1`, for which the INHIBITION is recorded as 43.9%. Take `Cc1cccnc1NC(=O)c1ccc(-n2ncc(C#N)c2N)cc1`: the INHIBITION was 25.6%. As for `Cc1ccc2cc(C(=O)N3CCN(C(=O)c4ccoc4)CC3)[nH]c2c1`, the INHIBITION was 24.8%. As for `CC(C)Cc1cc(CNC(=O)c2ccccc2C2CCNC2)no1` (stereo not given), the INHIBITION was 68.4%. To `COc1cccc(-c2n[nH]cc2CNC2CCN(C(C)C)CC2)c1` belongs -59.5%; to `O=C(O)c1ccccc1-c1cnc(CNC(=O)C2CCOCC2)nc1`, -17.35%; to `CCNC(=O)C1CN(Cc2c(-c3cc(C)on3)nn(C)c2Cl)CCO1` (stereo not given), 43%. Take `O=C(NCc1cnc2n1CCN(CC1CC1)C2)C1CC1`: the INHIBITION is recorded as -30%.

As for `COc1ccc(F)cc1C(=O)N(C)[C@@H]1CC[C@@H](O)[C@@H]1O`, the INHIBITION was -42%. In the case of `CCOc1ccc(Cl)c(C(=O)NCCc2ncc[nH]2)n1` it was 6.05%; in that of `Cc1cc(C(F)(F)F)nc(CCNc2nc(C)nc3sccc23)n1`, 43.2%; in that of `Cc1noc(C)c1-c1cccc(CC2CCN(C(=O)CN)C2)n1` (stereo not given), 36.7%. With `O=C(NCCc1ccccn1)N1CCOC(c2ccccc2Cl)C1` (stereo not given), the INHIBITION came to -4.63%. As to `CC(NCc1ccco1)c1nnc2n1CCCC2` (stereo not given), the INHIBITION is listed as 52.9%. In the case of `CC(=O)N1CCCN(C(C(=O)O)c2ccccc2OC(F)(F)F)CC1` (stereo not given) it was 15.2%; in that of `O=c1[nH]c(-c2ccncc2)ncc1-c1ccnc(N2CCOCC2)n1`, 18.9%; in that of `Cn1ccc(C(=O)N2C[C@H]3CCC[C@@]3(COCc3cccnc3)C2)n1`, 3.69%. In the case of `Cc1nc(CN2CCc3ccc(S(N)(=O)=O)cc32)oc1C` it was -24%. In the case of `CS(=O)(=O)NCC(=O)N[C@H]1CN(CC2CC2)C[C@@H]1c1ccccc1` it was 65.3%; in that of `CC(C)(CN1CCCC1)CN1CCC(Cn2cc(CCO)nn2)CC1`, -6.03%.

For the compound `CCc1cc(CN(C)C(=O)C2CC(=O)N(c3cccc(O)c3)C2)on1` (stereo not given), the INHIBITION turned out to be 66.6%. Regarding `CN1C(=O)CC(c2cnn(C)c2)C12CCN(C(=O)c1cccn1C)CC2` (stereo not given), the INHIBITION is on record as 26.4%. To `Cc1ccc(CNc2ccccc2-n2ccc(C)n2)nc1` belongs 40.5%; to `CNC(=O)C1CN(Cc2c[nH]cn2)CCN(C2CCOCC2)C1` (stereo not given), 25.6%; to `Cc1nn(C)c(N2CCOCC2)c1CNCc1ccc2c(c1)OCO2`, 7.67%. In the case of `CCC=C(C)C(=O)NCc1ccc(OC)nc1` it was -0.514%; in that of `Cc1nc(CN(C)Cc2nc(-c3sccc3C)oc2C)no1`, 56.3%. To `CCOC(=O)COC1CCN(C(C)=O)CC(=O)N(C)c2ccccc21` (stereo not given) belongs 22.2%.

`Cc1cnn(CC2CCCCN2C(=O)c2csc(C)n2)c1` (stereo not given): the INHIBITION is 23.5%. To `CN(C)c1ccc(CNCc2cnc(N3CCOCC3)nc2)cn1` belongs 12.6%; to `CSc1ccc(CNC(=O)NCC(O)c2cccc(F)c2)cc1` (stereo not given), 19.6%; to `CSCc1cccc(S(=O)(=O)NCCO)c1`, 0.266%. On to `Cc1cccc(N(CC(=O)N2CCCCC2)Cc2ccno2)c1`, for which the INHIBITION is recorded as 36.2%. To `Fc1ccc(-c2n[nH]cc2CNCCn2cccn2)cc1` belongs 77.6%; to `CC(C)c1ncncc1C(=O)N1CCN(Cc2cscn2)CC1`, 49.3%; to `CN(C)S(=O)(=O)N1CCCC(c2cccc(Cc3ccccc3F)n2)C1` (stereo not given), 15.9%. In the case of `CCCN1CCCn2c(nc(CNC(=O)N3CCCC3)cc2=O)C1` it was 49.1%. In the case of `CN(C)Cc1nn(C)c2c1CCN(C(=O)c1cnccn1)C2` it was -43.1%.

Take `Cn1c(C(F)(F)F)nn(CCNC(=O)Nc2ccccc2Cl)c1=O`: the INHIBITION is listed as 21%. In the case of `Cc1ccc2c(n1)N(CCN(C)C)CCN(C(=O)c1cccs1)C2` it was 74.2%; in that of `Cc1cc(C2CCC2)nc(N2CCN(Cc3nccn3C)CC2)n1`, 84.1%; in that of `CCOCC1CCN(C(=O)c2sc(C)cc2OC(F)F)CC1`, 0.325%. In the case of `Cc1cc(C)c(CNC(=O)N2CCN(c3cnccn3)CC2)c(=O)[nH]1` it was 51.2%; in that of `CS(=O)(=O)NCC1OCCc2cn(CC3CC3)nc21` (stereo not given), 44.2%. For `Cc1ccc(C(=O)N2CCO[C@H]3[C@H](OCCN(C)C)CC[C@@H]32)cn1`, the INHIBITION is -9.26%. To `N#Cc1cccnc1N1CCC(C2CCCCCN2C(N)=O)CC1` (stereo not given) belongs -5.567%; to `CC(C)N1CCCC(C(=O)N2CCc3c(nc(CC4CC4)[nH]c3=O)C2)C1` (stereo not given), 26.9%; to `Cc1ccsc1CN1CCC(n2cc(C(O)c3ccccc3)nn2)CC1` (stereo not given), 72.1%. In the case of `CSCCC(=O)N1C[C@@H](C)[C@](O)(C(C)C)C1` it was 22.5%; in that of `Cc1cc(C(=O)NCCCn2nccc2C2CC2)c(=O)[nH]c1C`, 53.3%; in that of `NC(=O)CSCC(=O)NC1(c2cccc(Br)c2)CC1`, 8.99%. In the case of `CSCC(C)NS(=O)(=O)c1ccc(C)c(N(C)C)c1` (stereo not given) it was -37.7%; in that of `O=C(O)[C@@H]1CCCN1c1nccc(Nc2ccccc2)n1`, 0.618%. `CC(C)(CN1CCC2(CCNCC2)CC1)N1CCOCC1`: the INHIBITION amounted to -22.1%. To `NC(=O)c1cccc(C(=O)N2CCCC(n3ccnc3)C2)c1` (stereo not given) belongs -31.5%; to `CC(=O)N(Cc1noc(C)n1)C1CCN(Cc2cccc(C#N)c2)C1` (stereo not given), -18%. Turning to `CC[C@H](Cn1ncc2ccccc2c1=O)NC(=O)c1cnc(C)cn1`, the INHIBITION turned out to be 1.62%. With `CC(=O)N1CCCCC1c1nc2c(c(NC3CCCC3)n1)CN(C)CC2` (stereo not given), the INHIBITION was 38.2%.

Turning to `C[C@H]1C[C@H]2CN(C(=O)CC3CC3)CC[C@H]2O1`, the INHIBITION is on record as 1.94%. Take `Cc1nc(C2CCCNC2)cc(N2CCc3nc(N)sc3C2)n1` (stereo not given): the INHIBITION amounted to 53.6%. Consider `CCSc1ccc(C(=O)N2CC[C@](C)(O)[C@H](C)C2)s1`, for which the INHIBITION came to -5.12%.

As for `O=C1CSC(c2ccsc2)c2c(n(C3CCOCC3)[nH]c2=O)N1` (stereo not given), the INHIBITION came out at 67.1%. For the compound `CCN1CCC(CC(=O)N2CCN(c3ccccc3OC)CC2C)CC1` (stereo not given), the INHIBITION is recorded as 21.2%.

On to `c1nc2c(c(N3CCOCC3)n1)CCNCC2`, for which the INHIBITION stood at 27.5%. To `CC(C)c1ccc(-n2ncc(C(=O)NCC3COC(C)(C)O3)c2N)cc1` (stereo not given) belongs -20.1%. In the case of `O=c1[nH]c(NCCO)nc2c1C1(CCCC1)Cc1ccccc1-2` it was 62.3%. To `O=C1CC[C@@H]2[C@@H](CCN2C(=O)c2ccsc2)N1Cc1ccncc1` belongs 63.7%. On to `CCc1nc(N2CCCC(CO)(CCOC)C2)ncc1C` (stereo not given), for which the INHIBITION is -1.83%. On to `CC(C)(C)CC(NC(=O)c1nc(=O)[nH][nH]1)c1ccc(F)cc1` (stereo not given), for which the INHIBITION came to 22.8%. Consider `Cc1cc(C)n(C2CN(CC(=O)N(C)Cc3cnn(C)c3)C2)n1`, for which the INHIBITION stood at 32.9%. In the case of `CC1Cc2cc(-c3cncn3CC(=O)NC(C)(C)C)ccc2N1C` (stereo not given) it was 52%.
